The whole screen tested about 39,000 compounds, of which about 3,300 (8.5%) were called active. Only a selection was taken, and actives are over-represented in it overall.

This assay deals with HepG2. Description: cytotoxicity call (relative viability < 0.9). The conditions noted are these: 10 µM.
In the case of `COc1ccccc1C(=O)Nc1ccc2c(c1)C(=O)N(C)[C@@H]1CC[C@@H](CC(=O)NCc3ccc(Cl)c(Cl)c3)O[C@H]1CO2`, the cytotoxicity call is “inactive”.

On to `C[C@@H]1CN([C@H](C)CO)C(=O)Cc2cc(NC(=O)Cc3ccccc3)ccc2O[C@H]1CN(C)C(=O)Nc1ccc(C(F)(F)F)cc1`, for which the cytotoxicity call is “inactive”.

As for `C[C@@H]1CN([C@@H](C)CO)C(=O)c2cccc(NC(=O)CCCCCC(=O)Nc3ccccc3N)c2O[C@@H]1CN(C)Cc1ccc(-c2ccccc2)cc1`, the cytotoxicity call is “inactive”.

On to `C[C@@H]1CN([C@H](C)CO)C(=O)c2cccc(NC(=O)Nc3ccc(F)cc3)c2O[C@@H]1CN(C)Cc1ccc(C(F)(F)F)cc1`, for which the cytotoxicity call was “inactive”.

For the compound `Cc1noc(C)c1NC(=O)Nc1ccc2c(c1)C(=O)N([C@H](C)CO)C[C@H](C)[C@@H](CN(C)S(=O)(=O)c1ccc(F)cc1)OCCCC[C@@H](C)O2`, the cytotoxicity call was “inactive”.

Regarding `C[C@@H]1CN([C@@H](C)CO)C(=O)c2cc(NC(=O)Nc3ccc(F)cc3)ccc2O[C@@H]1CN(C)S(C)(=O)=O`, the cytotoxicity call was “inactive”.

Consider `C[C@@H]1CN([C@H](C)CO)C(=O)c2cccc(NS(=O)(=O)c3cccs3)c2O[C@H]1CN(C)S(=O)(=O)c1ccccc1`, for which the cytotoxicity call was “inactive”.

As to `Cc1ccc(S(=O)(=O)N(C)C[C@H]2OCCCC[C@H](C)Oc3ccc(NS(=O)(=O)c4ccc(Cl)cc4)cc3C(=O)N([C@@H](C)CO)C[C@@H]2C)cc1`, the cytotoxicity call is “active”.

As for `C[C@H]1CCCCO[C@@H](CN(C)C(=O)C2CCCCC2)[C@@H](C)CN([C@@H](C)CO)C(=O)c2cc(NC(=O)Nc3ccc(F)cc3)ccc2O1`, the cytotoxicity call was “active”.

Consider `CN1CCN(C2=Nc3ccccc3Oc3ccc(Cl)cc32)CC1.O=C(O)CCC(=O)O`, for which the cytotoxicity call was “inactive”.

Consider `C[C@@H]1CN([C@@H](C)CO)C(=O)Cc2cc(NC(=O)c3ccncc3)ccc2O[C@H]1CN(C)Cc1ccc(Oc2ccccc2)cc1`, for which the cytotoxicity call is “active”.

Regarding `C[C@H](CO)N1C[C@H](C)[C@H](CN(C)Cc2ccc(Cl)c(Cl)c2)Oc2ccc(NC(=O)CCC(F)(F)F)cc2CC1=O`, the cytotoxicity call is “inactive”.

Take `COc1ccc(NC(=O)N(C)C[C@H]2Oc3ncc(C#CCN(C)C)cc3C(=O)N([C@@H](C)CO)C[C@H]2C)cc1`: the cytotoxicity call is “inactive”.

`Nc1ncccc1-c1nc2ccc(-c3ccccc3)nc2n1-c1ccc(C2(N)CCC2)cc1`: the cytotoxicity call is “active”.

As to `C[C@@H]1CN([C@@H](C)CO)C(=O)c2cc(NC(=O)NC3CCCCC3)ccc2O[C@@H](C)CCCCO[C@H]1CN(C)C(=O)c1ccccc1`, the cytotoxicity call is “inactive”.

With `COCC(=O)N1C[C@H](C)[C@@H](OC)CN(C)C(=O)c2cc(NC(=O)c3ccc(OC)cc3)ccc2OC[C@H]1C`, the cytotoxicity call was “inactive”.

For the compound `COc1ccc([Si](C)(C)[C@H]2[C@H](CC(=O)N(CCO)Cc3ccccc3)O[C@@]3(C(=O)N(Cc4cccc(N5C(=O)c6cccc7cccc5c67)c4)c4ccccc43)[C@@H]2C)cc1`, the cytotoxicity call is “active”.

As to `C[C@H](CO)N1C[C@H](C)[C@@H](CN(C)C(=O)Nc2ccc(C(F)(F)F)cc2)Oc2ccc(NC(=O)Cc3cn(C)c4ccccc34)cc2CC1=O`, the cytotoxicity call was “inactive”.

For `C[C@H](NC(=O)C[C@H]1C[C@@H]2c3cc(NC(=O)Nc4ccc(C(F)(F)F)cc4)ccc3O[C@@H]2[C@H](CO)O1)c1ccccc1`, the cytotoxicity call was “inactive”.

`CN(CCO)c1ccccn1`: the cytotoxicity call is “inactive”.

As to `C[C@@H]1CN([C@@H](C)CO)C(=O)c2c(c3ccccc3n2C)-c2ccccc2CO[C@H]1CN(C)S(C)(=O)=O`, the cytotoxicity call was “inactive”.

Consider `C[C@@H]1CCCCO[C@H](CN(C)Cc2ccncc2)[C@H](C)CN([C@@H](C)CO)C(=O)c2cc(NC(=O)Cc3ccccc3)ccc2O1`, for which the cytotoxicity call is “inactive”.

As to `C[C@@H]1CN([C@H](C)CO)C(=O)Cc2cc(NC(=O)NC3CCCCC3)ccc2O[C@H]1CN(C)S(C)(=O)=O`, the cytotoxicity call was “inactive”.

Take `C[C@H](CO)N1C[C@H](C)[C@@H](CN(C)Cc2ccc(Oc3ccccc3)cc2)Oc2ccc(NC(=O)Nc3cccc4ccccc34)cc2C1=O`: the cytotoxicity call was “inactive”.

On to `C[C@H](CO)N1C[C@H](C)[C@@H](CN(C)Cc2ccc(-c3ccccc3)cc2)Oc2ccc(NC(=O)Cc3ccccc3)cc2CC1=O`, for which the cytotoxicity call is “inactive”.

Turning to `C[C@@H]1CN([C@H](C)CO)C(=O)c2cc(NC(=O)C3CCCCC3)ccc2O[C@@H](C)CCCCO[C@@H]1CN(C)Cc1ccc(C(F)(F)F)cc1`, the cytotoxicity call was “inactive”.

Take `C[C@@H]1CN([C@H](C)CO)C(=O)c2cccc(NS(=O)(=O)c3ccccc3)c2O[C@H]1CN(C)Cc1ccc(Oc2ccccc2)cc1`: the cytotoxicity call is “inactive”.

As to `C[C@@H]1CN([C@@H](C)CO)C(=O)c2cccc(NC(=O)Nc3ccc(F)cc3)c2O[C@H]1CN(C)Cc1ccc(Oc2ccccc2)cc1`, the cytotoxicity call was “inactive”.

For `Cc1noc(C)c1NC(=O)Nc1ccc2c(c1)CC(=O)N([C@H](C)CO)C[C@@H](C)[C@H](CN(C)Cc1ccc(-c3ccccc3)cc1)O2`, the cytotoxicity call is “inactive”.

For the compound `Cc1ccccc1-c1ccc2c(c1)O[C@H](CN(C)C(=O)Nc1ccc(C(F)(F)F)cc1)[C@H](C)CN([C@@H](C)CO)S2(=O)=O`, the cytotoxicity call was “active”.

Take `COc1cccc2c1C(=O)c1c(O)c3c(c(O)c1C2=O)CC(O)(C(C)=O)CC3OC1CC(N)C(O)C(C)O1.Cl` (stereo unspecified): the cytotoxicity call is “active”.

`CCC(=C(c1ccccc1)c1ccc(OCCN(C)C)cc1)c1ccccc1.O=C(O)CC(O)(CC(=O)O)C(=O)O`: the cytotoxicity call was “inactive”.

As for `CC(C)(O)C#Cc1cccc(-c2nc(C(=O)Nc3ccc(-c4ccccc4)cc3)cc3c2[C@@H](CCO)N(S(=O)C(C)(C)C)C3)c1` (stereo partly specified), the cytotoxicity call was “active”.

Consider `Cc1ccc(S(=O)(=O)Nc2ccc3c(c2)CC(=O)N([C@H](C)CO)C[C@H](C)[C@@H](CN(C)C(=O)NC(C)C)O3)cc1`, for which the cytotoxicity call was “inactive”.

With `CCN(CC)CCOc1ccc2c(c1)C(=O)c1cc(OCCN(CC)CC)ccc1-2`, the cytotoxicity call was “active”.

Turning to `C[C@H](CO)N1C[C@H](C)[C@@H](CN(C)Cc2ccc(Oc3ccccc3)cc2)Oc2ccc(NS(=O)(=O)c3ccc(Cl)cc3)cc2CC1=O`, the cytotoxicity call is “inactive”.

Regarding `COc1ccc(NC(=O)Nc2ccc3c(c2)C(=O)N([C@H](C)CO)C[C@@H](C)[C@H](CN(C)CC2CCCCC2)O3)cc1`, the cytotoxicity call is “inactive”.

Regarding `CS(=O)(=O)N1CCS(=O)(=O)[C@H]2CCN(CC3CC3)CC[C@@H]21`, the cytotoxicity call was “inactive”.

Consider `C[C@@H]1CN([C@H](C)CO)C(=O)Cc2cc(NC(=O)CCCCCC(=O)Nc3ccccc3N)ccc2O[C@H]1CN(C)Cc1ccccc1`, for which the cytotoxicity call was “inactive”.

As for `CN1CCN(C(=O)C[C@@H]2CC[C@H]3[C@@H](COc4ccc(NC(=O)C5CCOCC5)cc4C(=O)N3C)O2)CC1`, the cytotoxicity call was “inactive”.

With `Cc1ccc(S[C@]2(C(=O)NC3CC3)CC(=O)N(C3Cc4ccccc4C3)[C@@H]2c2ccc(CO)cc2I)cc1`, the cytotoxicity call is “inactive”.

`C[C@@H]1CN([C@H](C)CO)C(=O)Cc2cc(NC(=O)Cn3cnnn3)ccc2O[C@H]1CN(C)CC1CC1`: the cytotoxicity call is “inactive”.

With `O=C(O)CCc1n[nH]c(=S)[nH]c1=O`, the cytotoxicity call was “inactive”.

Regarding `CCCN(C)C[C@H]1OCCCC[C@H](C)Oc2ccc(NC(=O)c3ccccc3)cc2C(=O)N([C@@H](C)CO)C[C@H]1C`, the cytotoxicity call is “inactive”.

With `C[C@H]1CN([C@@H](C)CO)C(=O)c2cc(C#CCN(C)C)cnc2O[C@H]1CN(C)C(=O)c1cnccn1`, the cytotoxicity call is “inactive”.

As for `NCCNc1cccc2ccccc12`, the cytotoxicity call was “inactive”.

The values are drawn from the antibiotic and cytotoxicity screens of Wong et al. (2023).
